Source: PubChem BioAssay AID2099 (Broad Institute, 2009)
The campaign covered roughly 330,000 compounds. About 230 (0.07%) were called active. Only a selection was taken, and actives are over-represented in it overall. Unmarked numbers belong to inactive results.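 Rule for the calls: active = more than half of a compound's replicate wells show inhibition beyond 50%, single wells judged on their own value; inconclusive = some, but no more than half, of replicates pass 50% inhibition; inactive = no replicate passes 50% inhibition.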

biological target: Lysine-specific demethylase 4C (Homo sapiens) (UniProt Q9H3R0); assay: JMJD2C H3K9me3 demethylation blockers – biochemical, fluorescence, DELFIA europium, primary screen (AID 2099); conditions: GST-JMJD2C(1-420) H3K9me3 demethylation, at 2.35 µM, stronger effect = higher value;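 note: signal counts dimethyl H3K9 product captured on neutravidin plate; 0% = median of DMSO wells and 100% = 0.3 times that DMSO median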
Sequence (Q9H3R0 1-420 limits assumed): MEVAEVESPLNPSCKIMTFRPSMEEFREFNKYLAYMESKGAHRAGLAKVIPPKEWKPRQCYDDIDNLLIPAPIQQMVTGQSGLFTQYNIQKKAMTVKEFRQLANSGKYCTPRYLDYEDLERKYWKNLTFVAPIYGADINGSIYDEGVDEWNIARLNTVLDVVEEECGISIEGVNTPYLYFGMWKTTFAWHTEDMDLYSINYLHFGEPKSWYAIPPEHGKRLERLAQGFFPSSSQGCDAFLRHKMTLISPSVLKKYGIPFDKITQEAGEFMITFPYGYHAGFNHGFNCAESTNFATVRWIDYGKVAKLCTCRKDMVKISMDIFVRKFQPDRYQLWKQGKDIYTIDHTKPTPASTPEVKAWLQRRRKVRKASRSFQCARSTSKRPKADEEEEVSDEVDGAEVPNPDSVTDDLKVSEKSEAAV

Row | SMILES | inhibition
1 | CCOC(=O)C1=C(COC(=O)[C@H](C)NS(=O)(=O)c2ccccc2F)NC(=O)NC1C (stereo partly drawn) | 0.99%
2 | COc1ccc(CC(NC(C)=O)C(=O)N2CCN(C(=O)Nc3cccc(Cl)c3)CC2)cc1OC (stereo not drawn) | 3.8%
3 | O=C(O)CCCn1cc(NC(=O)COc2cccc(Cl)c2)cn1 | -414%
4 | COc1cc2c(cc1OC)CC1(CCCCC1)N=C2 | 2.64%
5 | Cc1ccsc1/C=N/n1c(=S)[nH]nc(C)c1=O | -1.06%
6 | OC(COc1ccc(CN2CCSCC2)cc1)CN1CCCCC1 (stereo not drawn) | 6.13%
7 | OCCC1CN(Cc2ccc3nsnc3c2)CCN1C1CCCC1 (stereo not drawn) | -2.72%
8 | CCc1cc2c(=O)n(-c3ccccc3)c(SCC(=O)O)nc2s1 | -0.0126%
9 | CCc1c(C)nc2c(OC)cccc2c1Cl | 8.11%
10 | Cc1ccc(S(=O)(=O)N2CCC(C(=O)OCC(=O)N(C)c3ccccc3)CC2)cc1C | 10.2%
11 | CC1CCCCC1NC(=O)Cn1cnc2c1c(=O)n(C)c(=O)n2C (stereo not drawn) | 6.58%
12 | Cc1nnc(SC(C(=O)c2ccccc2)c2ccccc2)[nH]c1=O (stereo not drawn) | -3.86%
13 | COc1cccc(COC(=O)C2CCN(S(=O)(=O)c3cccs3)CC2)c1OC | -2.56%
14 | COCCCn1c(SCC(=O)Nc2oc(C)c3c(C)n[nH]c(=O)c23)nc2sc3c(c2c1=O)CCC3 | -6.89%
15 | O=c1cc(-c2ccccc2)[nH]c2cc(F)ccc12 | 0.818%
16 | CN1CCN(S(=O)(=O)c2cccc(C(=O)Nc3cccc(S(N)(=O)=O)c3)c2)CC1 | -5.59%
17 | NC(=O)c1ccc(N2CCOCC2)nc1 | -3.7%
18 | CN(Cc1ccccc1)C(=O)C(=O)c1cn(CC(=O)N2CCCC2)c2ccccc12 | 11.9%
19 | Cc1ccc(NC(=O)Cn2cnc3c(OCc4ccccc4)ncnc32)cc1C | 3.36%
20 | COc1cc(NC(=O)c2ccccc2)c(OC)cc1NC(=O)Cc1ccccc1 | 0.759%
21 | CCc1nc2cccnc2n1-c1ccc(C(=O)O)cc1 | 3.28%
22 | C=CCSc1nc(Cc2ccc(Cl)cc2)nc2ccccc12 | -13.3%
23 | CCCCn1c(N)c(N(CC)C(=O)/C=C/c2ccco2)c(=O)[nH]c1=O | -4.8%
24 | CCc1ccc(-c2nnn(Cc3nn[nH]n3)n2)cc1 | 57.7% (active)

Row | SMILES | inhibition
25 | CC(C)(C)n1nnc(CCc2nnn(C(C)(C)C)n2)n1 | 4.71%
26 | CCc1ccc(-c2nnn(Cc3nc4ccccc4s3)n2)cc1 | 51.2%
27 | N#Cc1c(N2CCCCC2)nc(N)c2c(N)nc(SCC(=O)O)cc12 | 65.6% (active)
28 | CC1=C(C(=O)N(C)C)C(c2ccccc2OC(F)F)NC(=O)N1 (stereo not drawn) | 6.88%
29 | Cc1ccc2oc(C(=O)N3CCN(C)C[C@@H]3C(C)C)c(C)c2c1 | -21.1%
30 | C=CCc1cc(S(=O)(=O)c2ccc(O)c(CC=C)c2)ccc1O | 11.5%
31 | COc1ccc(NS(=O)(=O)c2ccc(N3CCN(CCO)CC3)c([N+](=O)[O-])c2)cc1 | 1.9%
32 | CN(C)/C=N/c1cc(=O)n(C)c(=O)n1CC1CC1 | -0.734%
33 | CCCCN1CCNC1=S | 0.223%
34 | O=c1c2sccc2nc(SCc2cc(=O)n3ccccc3n2)n1-c1ccc(Br)cc1 | -3.21%
35 | CCC(CO)Oc1cc(NC(=O)c2cccc3ccccc23)c2ncn(C(C)C)c2c1 (stereo not drawn) | 51.8% (active)
36 | N#Cc1c(/N=C/N2CCCC2)oc(-c2ccccc2)c1-c1ccccc1 | -7.68%
37 | CCOc1ccccc1NC(=O)NC1CCCCCCC1 | 3.73%
38 | CC(C)C[C@@H](N)c1nnc(SCC(=O)c2ccc(Cl)cc2)o1 | -0.106%
39 | O=C(c1cc2ccccc2s1)N1CCN(c2ccccn2)CC1 | -6.37%
40 | CCc1ccc(N2CC(O)=C(c3nc4ccccc4c(=O)[nH]3)C2=N)cc1 | -0.372%
41 | COc1ccc(C)cc1NC(=O)CCCN1C(=O)NC(C)(C)C1=O | -6.72%
42 | Nc1nc(SCC(=O)Nc2cc(C(F)(F)F)ccc2Cl)[nH]c(=O)c1NC(=O)c1ccco1 | 6.68%
43 | CN(CCCC(=O)Nc1nccs1)S(=O)(=O)c1ccc(Cl)cc1 | 9.62%
44 | Cc1noc(C)c1C(=O)OCC(=O)N1CCN(S(=O)(=O)c2ccc3ccccc3c2)CC1 | -0.0421%
45 | COc1ccccc1NC1=NC(c2ccc(Cl)cc2)N=C(N)N1 (stereo not drawn) | 0.933%
46 | O=C(COc1ccc(Cl)cc1Cl)NCCCNC(=O)c1cnccn1 | -5.15%
47 | CC1CN(C(=O)CCC(=O)NCCCN2CCC(Cc3ccccc3)CC2)c2cc(Cl)ccc2O1 (stereo not drawn) | 2.61%
48 | O=C(CN1CCCCCC1)Nc1ccc(Br)cc1Br | 7.23%

Row | SMILES | inhibition
49 | COc1ccc(-c2nc3n(c(=O)c2C#N)CCS3)c(OC)c1 | -2.02%
50 | O=[N+]([O-])c1ncc(Br)cc1Nc1ccccc1 | -32.6%
51 | CN1C(=O)c2ccccc2C(C(=O)NCCCN2CCCC2)C1c1c[nH]c2ccccc12 (stereo not drawn) | -5.55%
52 | CC1CN(C(=O)COC(=O)c2cccc(NS(=O)(=O)c3ccccc3)c2)CC(C)O1 (stereo not drawn) | -11.9%
53 | CC(=O)NC1=NN(C(C)=O)C(C)(c2ccc(Cl)s2)S1 (stereo not drawn) | -13.4%
54 | COc1cccc(OC)c1C(=O)OCC(=O)/C(C#N)=C(\C)N | -25.5%
55 | CCCC(=O)N1CCN(c2nnc(-c3ccc(C)cc3)c3ccccc23)CC1 | -13.5%
56 | c1cc(-c2nn[nH]n2)ccc1CN1CCCCC1 | 12.9%
57 | CCC(=O)N1c2ccc(S(=O)(=O)NCc3ccco3)cc2CC1C (stereo not drawn) | 15.7%
58 | COc1cccc2cc(C(=O)NCc3ccc(C)cc3)c(=N)oc12 | 0.845%
59 | CCCCN(CCCC)CCNC(=O)CN1C(=O)COc2ccc(S(=O)(=O)N3CCOCC3)cc21 | -8.15%
60 | O=C1c2ccccc2C(=O)N1CCOc1ccc(F)cc1 | -6.36%
61 | CC(C)(C)NC(=O)NC(=O)CN1CCC(Cc2ccccc2)CC1 | -22.7%
62 | CCOc1ccc(N(C)Cc2cc(=O)oc3ccc(OC)cc23)cc1 | -5.29%
63 | O=C(CSCc1c(Cl)cccc1Cl)NN1C(=O)c2ccccc2C1=O | -14.7%
64 | CCOc1ccc(S(=O)(=O)N2CCC(c3ccccc3)CC2)cc1C(=O)O | -0.18%
65 | O=C(c1ccc(S(=O)(=O)N2CCCC2)cc1)N1CCN(c2ccccc2F)CC1 | 5.37%
66 | CCC(C(=O)Nc1ccc(C(C)C)cc1)c1ccccc1 (stereo not drawn) | -16%
67 | COc1cc(CNCc2ccc3c(c2)OCO3)c([N+](=O)[O-])cc1OC | 1.62%
68 | O=C(Nc1ccc(S(=O)(=O)Nc2ccccn2)cc1)c1ccccc1 | -2.52%
69 | COc1cc(OC)cc(-c2nnc(N(C)C(=O)c3ccncc3)s2)c1 | -7.55%
70 | CCc1ccc(N2CC(C(=O)N3CCCCCC3)CC2=O)cc1 (stereo not drawn) | 1.98%
71 | Cc1ccnc(NC(=O)CCNS(=O)(=O)c2ccc(C)c(C)c2)c1 | 7.52%
72 | COc1cccc(NC(=O)CN(C)CC(=O)c2c(N)n(Cc3ccccc3)c(=O)n(C)c2=O)c1 | -0.288%

Row | SMILES | inhibition
73 | COc1ccccc1C(=O)Nc1cccc(C(=O)N2CCOCC2)c1 | 4.92%
74 | Cc1cccc(-c2noc(CCC(=O)NC3CCCC3)n2)c1 | 54.2% (active)
75 | O=C(OCC1O[C@@H](OC(=O)c2cc(O)c(O)c(O)c2)[C@@H](OC(=O)c2cc(O)c(O)c(O)c2)[C@@H](OC(=O)c2cc(O)c(O)c(O)c2)[C@@H]1OC(=O)c1cc(O)c(O)c(O)c1)c1cc(O)c(O)c(O)c1 (stereo partly drawn) | 97.3% (active)
76 | Cc1ccccc1CN1C[C@@H]2C[C@@H](c3ccc4nsnc4c3)N3CCC[C@@]23C1=O | 10.6%
77 | Cc1cc(NC(=O)[C@H](C)NC(=O)c2ccco2)ccc1Br | -9.73%
78 | O=S(=O)(NCCc1ccccn1)c1cc(Cl)cc(Cl)c1O | 6.23%
79 | CCCCn1c(N)c(N(CC(C)C)C(=O)c2ccc(-n3c(C)ccc3C)cc2)c(=O)[nH]c1=O | -11.1%
80 | Cc1ccccc1-c1cc(C(=O)NCC2CC2)n(CC2CC(c3cccnc3)=NO2)n1 (stereo not drawn) | -1.99%
81 | COc1ccccc1CCC(=O)NNC(=O)c1ccncc1 | -2.82%
82 | Cc1ccc(CSc2nc3[nH]ncc3c(=O)[nH]2)cc1 | -14.5%
83 | CCOC(=O)c1ccc(NC(=S)N2CCN(c3ccccn3)CC2)cc1 | 21.6%
84 | CC(C)CCN1CCN(Cc2cn[nH]c2C2CCCCC2)CC1CCO (stereo not drawn) | -11.2%
85 | O=C(Cc1cccs1)NCc1cccc(C(F)(F)F)c1 | 2.56%
86 | CN(C(=O)c1ccccn1)c1nnc(-c2ccccn2)s1 | 58.4% (active)
87 | COC(=O)c1c(NC(=O)CN(c2ccc(C)c(C)c2)S(C)(=O)=O)sc2c1CCCC2 | 5.54%
88 | CCN1N=C(c2ccccc2)CCC1=O | 2.88%
89 | C=CCn1cc(Cl)cc(C(=O)Nc2ccccc2)c1=O | 3.59%
90 | CC1CC(C)(C)CC2(C1)NC(=O)N(CC(=O)Nc1nccs1)C2=O (stereo not drawn) | 12%
91 | CCCN(CCC)C(=O)C1c2ccccc2Oc2ccccc21 | 8.4%
92 | CN(C)S(=O)(=O)c1ccc(N2CCCC2=O)c([N+](=O)[O-])c1 | 7.65%
93 | CCN1C(=O)C(=O)N(CC(=O)Nc2cc(C)ccc2C)C1=O | 8.4%
